# Measured values as given in the supplement of paper PMC8728848.
# Shown is part of a subset that was picked to be rich in the strongest signals.
# Assays:
# Assay in all cases: glycan array binding signal (z-score within array); higher = stronger binding
# Details in all cases: glycan notation: IUPAC condensed, linker removed
# [1] = target: Fuc(a1-2)Gal(b1-3)GalNAc(a1-3)[Fuc(a1-2)]Gal(b1-4)Glc
# In short: (§1)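 Glycan array data were curated from 3228 arrays in the Consortium for Functional Glycomics database and kept only where the protein sequence was available. Glycan names were converted to IUPAC-condensed notation, and columns mapping to the same glycan were averaged. The binding signal is a within-array Z-score, averaged across arrays of the same protein sequence at different concentrations or buffers and across linkers. Negative Z-scores can be read as non-binding.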
# [2] = target: Fuc(a1-2)Gal(b1-4)[Fuc(a1-3)]GlcNAc(b1-3)Gal(b1-4)[Fuc(a1-3)]GlcNAc
# In short: as §1
# [3] = target: Fuc(a1-2)Gal(b1-4)[Fuc(a1-3)]GlcNAc(b1-3)[Neu5Ac(a2-6)Gal(b1-4)GlcNAc(b1-6)]Gal(b1-4)Glc
# In short: as §1
# [4] = target: Fuc(a1-2)[Gal(a1-3)]Gal(b1-4)GlcNAc(b1-6)GalNAc
# In short: as §1
# [5] = target: Fuc(a1-2)[GalNAc(a1-3)]Gal(b1-3)GalNAc(a1-3)[Fuc(a1-2)]Gal(b1-4)GlcNAc
# In short: as §1
# [6] = target: Fuc(a1-2)[GalNAc(a1-3)]Gal(b1-4)[Fuc(a1-3)]GlcNAc(b1-3)GalNAc
# In short: as §1
# [7] = target: Fuc(a1-3)[Gal(b1-4)]GlcNAc(b1-2)Man(a1-3)[Fuc(a1-3)[Gal(b1-4)]GlcNAc(b1-2)Man(a1-6)]Man(b1-4)GlcNAc(b1-4)[Fuc(a1-6)]GlcNAc
# In short: as §1
# [8] = target: Gal(a1-3)GalNAc
# In short: as §1
# [9] = target: Gal(a1-3)[Gal(a1-4)]Gal(b1-4)GlcNAc
# In short: as §1
# [10] = target: Gal(a1-4)Gal(b1-4)Glc
# In short: as §1
# [11] = target: Gal(b1-3)GalNAc(b1-4)Gal(b1-4)Glc
# In short: as §1
# [12] = target: Gal(b1-3)GlcNAc(a1-3)Gal(b1-4)GlcNAc
# In short: as §1
# [13] = target: Gal(b1-4)Gal
# In short: as §1
# [14] = target: Gal(b1-4)GalNAc(a1-3)[Fuc(a1-2)]Gal(b1-4)GlcNAc
# In short: as §1
# [15] = target: Gal(b1-4)GlcNAc(b1-3)Gal(b1-4)GlcNAc(b1-3)Gal(b1-4)GlcNAc(b1-2)Man(a1-3)[Gal(b1-4)GlcNAc(b1-3)Gal(b1-4)GlcNAc(b1-3)Gal(b1-4)GlcNAc(b1-2)Man(a1-6)]Man(b1-4)GlcNAc(b1-4)[Fuc(a1-6)]GlcNAc
# In short: as §1
# [16] = target: Gal(b1-6)Gal
# In short: as §1
# [17] = target: Gal3S6S(b1-4)GlcNAc6S
# In short: as §1
# [18] = target: Gal6S(b1-4)Glc
# In short: as §1
# [19] = target: GalNAc(b1-3)Gal(a1-4)Gal(b1-4)GlcNAc
# In short: as §1
# [20] = target: GalNAc(b1-4)GlcNAc
# In short: as §1
# [21] = target: GalNAc4S6S(b1-4)GlcNAc
# In short: as §1
# [22] = target: GalNAc6S(b1-4)GlcNAc
# In short: as §1
# [23] = target: GlcA(b1-3)Gal
# In short: as §1
# [24] = target: GlcNAc(a1-4)Gal(b1-3)GlcNAc
# In short: as §1
# [25] = target: GlcNAc(a1-4)Gal(b1-4)GlcNAc(b1-3)Gal(b1-4)Glc
# In short: as §1
# [26] = target: GlcNAc(b1-2)Gal(b1-3)GalNAc
# In short: as §1
# [27] = target: GlcNAc(b1-2)[GlcNAc(b1-4)]Man(a1-3)[GlcNAc(b1-4)][GlcNAc(b1-2)Man(a1-6)]Man(b1-4)GlcNAc(b1-4)GlcNAc
# In short: as §1
# [28] = target: GlcNAc(b1-3)Gal(b1-4)GlcNAc(b1-2)[GlcNAc(b1-3)Gal(b1-4)GlcNAc(b1-6)]Man(a1-6)[GlcNAc(b1-3)Gal(b1-4)GlcNAc(b1-2)Man(a1-3)]Man(b1-4)GlcNAc(b1-4)GlcNAc
# In short: as §1
# [29] = target: GlcNAc(b1-3)Gal(b1-4)GlcNAc(b1-3)Gal(b1-4)GlcNAc(b1-2)[GlcNAc(b1-3)Gal(b1-4)GlcNAc(b1-3)Gal(b1-4)GlcNAc(b1-6)]Man(a1-6)[GlcNAc(b1-3)Gal(b1-4)GlcNAc(b1-3)Gal(b1-4)GlcNAc(b1-2)Man(a1-3)]Man(b1-4)GlcNAc(b1-4)[Fuc(a1-6)]GlcNAc
# In short: as §1
# [30] = target: GlcNAc(b1-3)Gal(b1-4)GlcNAc(b1-3)Gal(b1-4)GlcNAc(b1-3)Gal(b1-4)GlcNAc(b1-3)Gal(b1-4)GlcNAc(b1-2)[GlcNAc(b1-3)Gal(b1-4)GlcNAc(b1-3)Gal(b1-4)GlcNAc(b1-3)Gal(b1-4)GlcNAc(b1-3)Gal(b1-4)GlcNAc(b1-6)]Man(a1-6)[GlcNAc(b1-3)Gal(b1-4)GlcNAc(b1-3)Gal(b1-4)GlcNAc(b1-3)Gal(b1-4)GlcNAc(b1-3)Gal(b1-4)GlcNAc(b1-2)Man(a1-3)]Man(b1-4)GlcNAc(b1-4)[Fuc(a1-6)]GlcNAc
# In short: as §1
# [31] = target: GlcNAc(b1-6)Gal(b1-4)GlcNAc
# In short: as §1
# [32] = target: Kdn(a2-3)Gal(b1-4)[Fuc(a1-3)]GlcNAc
# In short: as §1
# [33] = target: Kdn(a2-6)Gal(b1-4)GlcNAc
# In short: as §1
# [34] = target: Man(a1-2)Man(a1-3)[Man(a1-6)]Man(a1-6)[Man(a1-2)Man(a1-3)]Man(b1-4)GlcNAc(b1-4)GlcNAc
# In short: as §1
# [35] = target: Man(a1-2)Man(a1-6)[Man(a1-3)]Man(a1-6)[Man(a1-2)Man(a1-2)Man(a1-3)]Man(b1-4)GlcNAc(b1-4)GlcNAc
# In short: as §1
# [36] = target: Man(a1-6)Man
# In short: as §1
# [37] = target: Neu5Ac(a2-3)Gal(b1-3)GalNAc
# In short: as §1
# [38] = target: Neu5Ac(a2-3)Gal(b1-4)GlcNAc(b1-3)Gal(b1-4)GlcNAc(b1-3)Gal(b1-4)GlcNAc(b1-2)Man(a1-3)[Neu5Ac(a2-3)Gal(b1-4)GlcNAc(b1-3)Gal(b1-4)GlcNAc(b1-3)Gal(b1-4)GlcNAc(b1-2)Man(a1-6)]GalNAc
# In short: as §1
# [39] = target: Neu5Ac(a2-3)Gal(b1-4)GlcNAc(b1-6)[Gal(b1-3)]GalNAc
# In short: as §1
# [40] = target: Neu5Ac(a2-3)Gal(b1-4)GlcNAc(b1-6)[Neu5Ac(a2-3)Gal(b1-3)]GalNAc
# In short: as §1
# [41] = target: Neu5Ac(a2-6)Gal
# In short: as §1
# [42] = target: Neu5Ac(a2-6)Gal(b1-4)GlcNAc(b1-2)Man(a1-3)[Gal(b1-4)GlcNAc(b1-2)Man(a1-6)]Man(b1-4)GlcNAc(b1-4)GlcNAc
# In short: as §1
# [43] = target: Neu5Ac(a2-6)Gal(b1-4)GlcNAc(b1-2)Man(a1-6)[Gal(b1-4)GlcNAc(b1-2)Man(a1-3)]Man(b1-4)GlcNAc(b1-4)GlcNAc
# In short: as §1
# [44] = target: Neu5Ac(a2-6)Gal(b1-4)GlcNAc(b1-3)GalNAc
# In short: as §1
# [45] = target: Neu5Gc(a2-3)Gal(b1-4)[Fuc(a1-3)]GlcNAc
# In short: as §1
binder,measurement,setting,value
"AT5G17240(42) (Arabidopsis thaliana), Q6NQJ8 (protein) MDLEHQTMETFLRWAAEIGISDSIDSSRFRDSCLGHSLSVSDFPDAGGRGLGAARELKKGELVLKVPRKALMTTESIIAKDLKLSDAVNLHNSLSSTQILSVCLLYEMSKEKKSFWYPYLFHIPRDYDLLATFGNFEKQALQVEDAVWATEKATAKCQSEWKEAGSLMKELELKPKFRSFQAWLWASATISSRTLHVPWDSAGCLCPVGDLFNYDAPGDYSNTPQGPESANNVEEAGLVVETHSERLTDGGFEEDVNAYCLYARRNYQLGEQVLLCYGTYTNLELLEHYGFMLEENSNDKVFIPLETSLFSLASSWPKDSLYIHQDGKLSFALISTLRLWLIPQSQRDKSVMRLVYAGSQISVKNEILVMKWMSEKCGSVLRDLPTSVTEDTVLLHNIDKLQDPELRLEQKETEAFGSEVRAFLDANCLWDVTVLSGKPIEFSRKTSRMLSKWRWSVQWRLSYKRTLADCISYCNEKMNNLLGTQDRLRDL",glycan array binding signal (z-score),[1],0.123
same,glycan array binding signal (z-score),[2],0.458
same,glycan array binding signal (z-score),[3],-0.37
same,glycan array binding signal (z-score),[4],-0.375
same,glycan array binding signal (z-score),[5],-0.276
same,glycan array binding signal (z-score),[6],6.64
same,glycan array binding signal (z-score),[7],0.044
same,glycan array binding signal (z-score),[8],1.94
same,glycan array binding signal (z-score),[9],8.82
same,glycan array binding signal (z-score),[10],4.63
same,glycan array binding signal (z-score),[11],1.23
same,glycan array binding signal (z-score),[12],-0.028
same,glycan array binding signal (z-score),[13],0.335
same,glycan array binding signal (z-score),[14],-0.444
same,glycan array binding signal (z-score),[15],-0.845
same,glycan array binding signal (z-score),[16],-0.362
same,glycan array binding signal (z-score),[17],1.61
same,glycan array binding signal (z-score),[18],-0.21
same,glycan array binding signal (z-score),[19],3.08
same,glycan array binding signal (z-score),[20],8.25
same,glycan array binding signal (z-score),[21],1.39
same,glycan array binding signal (z-score),[22],-0.134
same,glycan array binding signal (z-score),[23],-0.785
same,glycan array binding signal (z-score),[24],-0.54
same,glycan array binding signal (z-score),[25],-0.607
same,glycan array binding signal (z-score),[26],-0.394
same,glycan array binding signal (z-score),[27],-0.434
same,glycan array binding signal (z-score),[28],2.56
same,glycan array binding signal (z-score),[29],1.12
same,glycan array binding signal (z-score),[30],1.33
same,glycan array binding signal (z-score),[31],1.88
same,glycan array binding signal (z-score),[32],-0.336
same,glycan array binding signal (z-score),[33],-0.164
same,glycan array binding signal (z-score),[34],0.607
same,glycan array binding signal (z-score),[35],-0.172
same,glycan array binding signal (z-score),[36],0.232
same,glycan array binding signal (z-score),[37],-0.438
same,glycan array binding signal (z-score),[38],2.21
same,glycan array binding signal (z-score),[39],-0.303
same,glycan array binding signal (z-score),[40],-0.407
same,glycan array binding signal (z-score),[41],0.474
same,glycan array binding signal (z-score),[42],-0.171
same,glycan array binding signal (z-score),[43],-0.325
same,glycan array binding signal (z-score),[44],-0.543
same,glycan array binding signal (z-score),[45],-0.299
